# In PubChem BioAssay:
# Several values for one entry are separate records, joined by “and”; a condition that tells them apart may be missing. Equal entries are not always repeated. Activity calls are given as the source filed them.
# How the values were obtained:
# [1] = system: PRMT1 (protein arginine N-methyltransferase 1); assay: small molecules binding arginine methyltransferase PRMT1 – biochemical, small-molecule microarray, 635 nm fluorescence, primary screen (AID 1088); conditions: higher = more signal;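 note: binding of Prmt1 protein to compounds spotted on small-molecule microarray slides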
# [2] = growth effects on S. cerevisiae YJM789 – YJM789 clinical isolate, OD600, 24 h, basal, primary screen (AID 1089); conditions: higher = more signal, called active from +8 up or from −8 down;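 note: growth of clinical yeast isolate S. cerevisiae YJM 789 seeded 1000 cells per well; test concentration not given here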
# [3] = S. pombe growth modifiers, basal conditions – strain 972, OD600, 24 h, no modulator, primary screen (AID 1090);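 note: basal condition with compound alone and no growth modifier present; test concentration not given here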; conditions: S. pombe 972 growth, higher = more signal, called active from +8 up or from −8 down
# [4] = budding yeast growth modifiers under rapamycin – strain BY4716, OD600, 96 h, primary screen (AID 1091); note: test concentration not given here; conditions: S. cerevisiae BY4716 + rapamycin, higher = more signal, called active from +8 up or from −8 down
# [5] = molecular target: Torsin-1A-interacting protein 2 (Homo sapiens) (UniProt Q8NFQ8); assay: small molecules binding lysate-expressed LULL1 – cell lysate, human LULL1 lysate, 635/667 nm fluorescence, primary screen (AID 1092); conditions: small-molecule microarray, hLULL1 lysate binding, 635 nm fluorescence; higher = more signal;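 note: probe is lysate of COS7 cells overexpressing human LULL1; score merges per-feature 667 nm fluorescence with signal-to-noise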
# Chain of Torsin-1A-interacting protein 2 (Homo sapiens) (Q8NFQ8 whole entry, looked up): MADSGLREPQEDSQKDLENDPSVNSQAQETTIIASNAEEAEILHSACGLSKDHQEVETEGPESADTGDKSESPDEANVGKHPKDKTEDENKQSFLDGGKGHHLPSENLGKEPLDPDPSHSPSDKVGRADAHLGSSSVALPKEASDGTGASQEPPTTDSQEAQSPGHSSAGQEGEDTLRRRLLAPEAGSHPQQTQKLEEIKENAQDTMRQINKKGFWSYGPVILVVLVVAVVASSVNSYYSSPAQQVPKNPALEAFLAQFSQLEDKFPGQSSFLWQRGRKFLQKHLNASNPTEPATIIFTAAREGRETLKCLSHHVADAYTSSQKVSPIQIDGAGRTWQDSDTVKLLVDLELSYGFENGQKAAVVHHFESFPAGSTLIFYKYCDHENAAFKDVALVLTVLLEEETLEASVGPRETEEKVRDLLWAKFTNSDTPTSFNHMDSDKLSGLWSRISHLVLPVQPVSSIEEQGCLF
# [6] = optical density change of DRC41 E. coli – strain DRC41, OD650, 24 h, E. coli filamentation project, primary screen (AID 1093);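 note: MC1000 strain lacking acrAB efflux and sulA so SOS filamentation is blocked; test concentration not given here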; conditions: E. coli DRC41 growth, higher = more signal, called active from +8 up or from −8 down
# [7] = probe aLefty2 binding to arrayed compounds – biochemical, biotinylated probe, 635/667 nm fluorescence, primary screen (AID 1094); conditions: small-molecule microarray, higher = more signal;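 note: score merges spot fluorescence near 667 nm with spot signal-to-noise ratio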
# [8] = system: Noggin (protein binding on small-molecule microarray); assay: small molecules binding Noggin protein – biochemical, 635/667 nm fluorescence, primary screen (AID 1095); conditions: 635 nm fluorescence, higher = more signal;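 note: score merges 667 nm feature fluorescence with signal to noise over triplicate slides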
# [9] = molecular target: Neurogenic locus notch homolog protein 3 (Homo sapiens) (UniProt Q9UM47); assay: small molecules binding NOTCH3 protein – biochemical, 635/667 nm fluorescence, primary screen (AID 1096); conditions: small-molecule microarray, 635 nm fluorescence, higher = more signal
# Chain of Neurogenic locus notch homolog protein 3 (Homo sapiens) (Q9UM47 whole entry, looked up): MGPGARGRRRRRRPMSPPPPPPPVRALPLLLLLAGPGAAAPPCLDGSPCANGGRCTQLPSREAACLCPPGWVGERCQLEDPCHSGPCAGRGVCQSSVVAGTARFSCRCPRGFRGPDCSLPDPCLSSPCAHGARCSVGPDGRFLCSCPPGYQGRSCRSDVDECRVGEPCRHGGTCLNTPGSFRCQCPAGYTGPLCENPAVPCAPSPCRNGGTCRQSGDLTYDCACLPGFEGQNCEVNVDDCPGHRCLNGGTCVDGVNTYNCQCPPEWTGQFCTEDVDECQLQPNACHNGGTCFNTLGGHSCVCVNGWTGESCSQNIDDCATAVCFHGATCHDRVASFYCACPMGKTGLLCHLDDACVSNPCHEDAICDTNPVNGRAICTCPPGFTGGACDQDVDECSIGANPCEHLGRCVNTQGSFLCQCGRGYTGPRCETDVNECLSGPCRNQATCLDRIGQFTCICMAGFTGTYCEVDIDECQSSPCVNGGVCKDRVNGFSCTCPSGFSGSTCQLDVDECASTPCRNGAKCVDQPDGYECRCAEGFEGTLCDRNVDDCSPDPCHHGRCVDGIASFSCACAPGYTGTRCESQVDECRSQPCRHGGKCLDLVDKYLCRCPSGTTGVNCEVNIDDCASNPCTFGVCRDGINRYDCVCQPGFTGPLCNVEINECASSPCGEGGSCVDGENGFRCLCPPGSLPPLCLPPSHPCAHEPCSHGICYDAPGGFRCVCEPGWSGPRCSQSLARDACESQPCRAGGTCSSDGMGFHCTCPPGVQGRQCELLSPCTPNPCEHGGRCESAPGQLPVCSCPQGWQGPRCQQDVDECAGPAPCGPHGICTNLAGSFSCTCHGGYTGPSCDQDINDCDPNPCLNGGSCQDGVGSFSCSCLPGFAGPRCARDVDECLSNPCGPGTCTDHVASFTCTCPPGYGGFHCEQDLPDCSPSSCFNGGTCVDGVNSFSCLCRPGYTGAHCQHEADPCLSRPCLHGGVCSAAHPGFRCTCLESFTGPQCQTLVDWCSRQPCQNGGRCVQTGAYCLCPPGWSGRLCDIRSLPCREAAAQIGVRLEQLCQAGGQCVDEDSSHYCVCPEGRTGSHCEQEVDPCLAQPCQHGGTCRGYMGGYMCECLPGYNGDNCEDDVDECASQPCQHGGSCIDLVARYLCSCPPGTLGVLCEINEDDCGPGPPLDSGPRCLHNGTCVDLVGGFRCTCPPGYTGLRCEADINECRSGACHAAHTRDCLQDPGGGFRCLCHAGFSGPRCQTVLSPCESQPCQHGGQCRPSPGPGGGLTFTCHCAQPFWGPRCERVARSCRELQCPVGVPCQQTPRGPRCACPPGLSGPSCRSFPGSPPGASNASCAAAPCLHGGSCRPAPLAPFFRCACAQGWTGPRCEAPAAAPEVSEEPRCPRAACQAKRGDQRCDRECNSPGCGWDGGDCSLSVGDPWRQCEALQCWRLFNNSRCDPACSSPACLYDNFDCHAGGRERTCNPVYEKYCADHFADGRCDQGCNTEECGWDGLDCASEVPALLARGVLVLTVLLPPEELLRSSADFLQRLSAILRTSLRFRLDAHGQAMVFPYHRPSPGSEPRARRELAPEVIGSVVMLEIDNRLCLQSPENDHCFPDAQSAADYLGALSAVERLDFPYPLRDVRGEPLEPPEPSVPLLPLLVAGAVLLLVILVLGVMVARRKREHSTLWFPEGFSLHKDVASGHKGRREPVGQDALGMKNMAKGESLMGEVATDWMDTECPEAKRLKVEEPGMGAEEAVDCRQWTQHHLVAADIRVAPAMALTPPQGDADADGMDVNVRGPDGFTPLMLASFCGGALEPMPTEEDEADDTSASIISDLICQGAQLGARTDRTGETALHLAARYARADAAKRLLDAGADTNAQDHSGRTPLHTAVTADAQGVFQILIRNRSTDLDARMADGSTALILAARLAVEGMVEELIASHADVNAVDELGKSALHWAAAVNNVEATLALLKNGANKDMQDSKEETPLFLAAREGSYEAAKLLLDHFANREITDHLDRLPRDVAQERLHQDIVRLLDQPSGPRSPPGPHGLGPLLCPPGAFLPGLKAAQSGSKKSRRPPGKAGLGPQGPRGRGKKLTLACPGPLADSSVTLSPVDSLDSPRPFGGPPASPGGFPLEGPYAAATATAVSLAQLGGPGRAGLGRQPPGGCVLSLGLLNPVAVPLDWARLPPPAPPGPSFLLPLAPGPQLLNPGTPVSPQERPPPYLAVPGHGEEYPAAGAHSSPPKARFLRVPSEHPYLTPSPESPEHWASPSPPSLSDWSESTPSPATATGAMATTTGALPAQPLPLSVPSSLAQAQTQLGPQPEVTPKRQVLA
# [10] = probe aEGFR binding to arrayed compounds – biochemical, biotinylated probe, 635/667 nm fluorescence, primary screen (AID 1097); conditions: small-molecule microarray, higher = more signal;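 note: probe is a biotinylated anti-EGFR antibody binding compounds printed on slides; score combines fluorescence near 667 nm and signal to noise of each spot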
# [11] = system: Plasmodium falciparum Sir2 (PF13_0152, Sir2A); assay: Plasmodium falciparum Sir2A binding compounds – biochemical, small-molecule microarray, 635 nm fluorescence, primary screen (AID 1098); conditions: fluorescence 635 nm, higher = more signal;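 note: score merges spot fluorescence intensity with its signal-to-noise ratio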
# [12] = probe aDKK1 binding to arrayed compounds – biochemical, biotinylated probe, 635/667 nm fluorescence, primary screen (AID 1099); conditions: small-molecule microarray, higher = more signal;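 note: score merges 667nm spot fluorescence with signal to noise across triplicate slides; reference of the scale not given here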
# [13] = probe aCHRDL2 binding to arrayed compounds – biochemical, biotinylated probe, 635/667 nm fluorescence, primary screen (AID 1100); conditions: small-molecule microarray, higher = more signal
# [14] = change in splice reporter luminescence, either direction, cell-based, HEK293, spliceosome inhibition project, primary screen (AID 1101); conditions: HEK293 splicing luciferase reporter, 24 h, higher = more signal, called active from +8 up or from −8 down;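 note: HEK293 cells carrying a splicing-competent luciferase reporter gene; test concentration not given here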
# [15] = molecular target: Fibroblast growth factor 10 (Homo sapiens) (UniProt O15520); assay: compounds binding fibroblast growth factor 10 – biochemical, small-molecule microarray, 635 nm fluorescence, primary screen (AID 1102); conditions: FGF10 binding, fluorescence 635 nm, higher = more signal
# Chain of Fibroblast growth factor 10 (Homo sapiens) (O15520 whole entry, looked up): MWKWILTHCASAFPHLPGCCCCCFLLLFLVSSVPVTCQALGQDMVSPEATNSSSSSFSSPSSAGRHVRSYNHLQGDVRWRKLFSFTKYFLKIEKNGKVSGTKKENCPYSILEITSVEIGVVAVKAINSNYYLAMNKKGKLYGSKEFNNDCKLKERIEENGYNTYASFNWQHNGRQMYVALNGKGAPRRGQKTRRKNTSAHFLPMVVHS
# [16] = system: glycogen synthase kinase-3 (GSK3A per assay name; protocol says GSK3B); assay: compounds binding glycogen synthase kinase-3 – biochemical, small-molecule microarray, 635 nm fluorescence, GSK3A, primary screen (AID 1103); conditions: fluorescence 635 nm, higher = more signal; note: the record names both GSK3A and GSK3B
# [17] = molecular target: Epidermal growth factor receptor (Homo sapiens) (UniProt P00533); assay: compounds binding epidermal growth factor receptor – biochemical, small-molecule microarray, 635 nm fluorescence, primary screen (AID 1104); conditions: EGFR binding, higher = more signal;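 note: score merges 667 nm emission intensity with spot signal to noise over triplicate slides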
# Chain of Epidermal growth factor receptor (Homo sapiens) (P00533 whole entry, looked up): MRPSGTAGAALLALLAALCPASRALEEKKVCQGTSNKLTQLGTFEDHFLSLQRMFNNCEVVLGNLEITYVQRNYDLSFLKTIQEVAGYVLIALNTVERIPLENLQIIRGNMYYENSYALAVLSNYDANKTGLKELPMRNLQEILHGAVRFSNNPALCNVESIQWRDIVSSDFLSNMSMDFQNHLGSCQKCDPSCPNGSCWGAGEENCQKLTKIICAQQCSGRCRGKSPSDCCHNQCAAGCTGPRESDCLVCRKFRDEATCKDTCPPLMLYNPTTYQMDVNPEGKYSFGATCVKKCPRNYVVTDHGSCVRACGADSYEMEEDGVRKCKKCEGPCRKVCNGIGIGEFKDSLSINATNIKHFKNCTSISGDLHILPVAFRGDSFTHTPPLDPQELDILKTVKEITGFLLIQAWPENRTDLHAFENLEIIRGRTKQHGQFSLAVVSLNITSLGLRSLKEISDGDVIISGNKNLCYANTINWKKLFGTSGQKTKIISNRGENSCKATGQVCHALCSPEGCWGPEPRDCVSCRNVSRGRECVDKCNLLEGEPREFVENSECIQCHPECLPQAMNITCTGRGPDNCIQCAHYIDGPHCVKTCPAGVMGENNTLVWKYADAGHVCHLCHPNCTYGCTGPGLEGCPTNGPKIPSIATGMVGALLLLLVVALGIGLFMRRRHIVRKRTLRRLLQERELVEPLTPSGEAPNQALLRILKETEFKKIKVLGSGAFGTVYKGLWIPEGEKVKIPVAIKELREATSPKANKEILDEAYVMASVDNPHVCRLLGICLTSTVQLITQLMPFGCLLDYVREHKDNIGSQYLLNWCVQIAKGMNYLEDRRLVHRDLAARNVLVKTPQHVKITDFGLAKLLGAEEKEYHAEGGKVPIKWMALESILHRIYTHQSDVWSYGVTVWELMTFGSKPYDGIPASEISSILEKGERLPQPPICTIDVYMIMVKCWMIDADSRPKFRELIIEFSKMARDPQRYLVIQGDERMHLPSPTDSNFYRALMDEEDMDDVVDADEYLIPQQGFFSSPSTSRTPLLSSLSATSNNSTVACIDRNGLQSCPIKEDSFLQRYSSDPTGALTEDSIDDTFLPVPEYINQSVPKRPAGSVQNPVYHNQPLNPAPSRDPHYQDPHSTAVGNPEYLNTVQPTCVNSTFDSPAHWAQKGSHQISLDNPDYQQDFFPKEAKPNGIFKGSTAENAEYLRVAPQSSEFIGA
# [18] = molecular target: Follistatin-related protein 3 (Homo sapiens) (UniProt O95633); assay: compounds binding follistatin-related protein 3 – biochemical, small-molecule microarray, 635 nm fluorescence, primary screen (AID 1105); conditions: FSTL3 binding, higher = more signal;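 note: score merges emission near 667 nm and signal to noise per printed spot across three slides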
# Chain of Follistatin-related protein 3 (Homo sapiens) (O95633 whole entry, looked up): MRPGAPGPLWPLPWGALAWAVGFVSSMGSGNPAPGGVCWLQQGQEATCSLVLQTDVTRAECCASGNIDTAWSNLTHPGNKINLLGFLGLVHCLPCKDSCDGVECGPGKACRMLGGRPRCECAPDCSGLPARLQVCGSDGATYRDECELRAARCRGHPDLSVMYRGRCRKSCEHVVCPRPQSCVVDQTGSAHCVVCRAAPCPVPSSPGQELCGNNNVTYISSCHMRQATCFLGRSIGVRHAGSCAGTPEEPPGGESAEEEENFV
# [19] = molecular target: Dickkopf-related protein 1 (Homo sapiens) (UniProt O94907); assay: small molecules binding DKK1 protein – biochemical, small-molecule microarray, 635 nm fluorescence scan, primary screen (AID 1106); conditions: higher = more signal;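 note: score merges emission near 667 nm with signal to noise over three replicate slides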
# Chain of Dickkopf-related protein 1 (Homo sapiens) (O94907 whole entry, looked up): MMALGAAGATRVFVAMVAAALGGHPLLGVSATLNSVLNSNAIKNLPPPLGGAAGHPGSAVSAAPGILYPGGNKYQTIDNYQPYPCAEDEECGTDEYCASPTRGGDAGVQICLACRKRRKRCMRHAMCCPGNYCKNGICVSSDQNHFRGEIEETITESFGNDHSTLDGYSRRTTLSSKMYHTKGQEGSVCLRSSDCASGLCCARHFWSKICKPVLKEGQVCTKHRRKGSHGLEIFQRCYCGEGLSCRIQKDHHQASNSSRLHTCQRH
# [20] = system: Inhibin beta A chain (activin A); assay: small molecules binding activin A – biochemical, small-molecule microarray, 635 nm fluorescence scan, primary screen (AID 1107); conditions: INHBA, higher = more signal;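 note: mouse activin A protein probed at 4.33 µg/mL on printed slides; score merges bound-protein fluorescence near 667 nm with spot signal-to-noise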
Structure (SMILES),composite z-score [1],z-score [2],z-score [3],z-score [4],composite z-score [5],z-score [6],composite z-score [7],composite z-score [8],composite z-score [9],composite z-score [10],composite z-score [11],composite z-score [12],composite z-score [13],z-score [14],composite z-score [15],composite z-score [16],composite z-score [17],composite z-score [18],composite z-score [19],composite z-score [20]
CC(C)=NOC[C@@H](O)COCc1ccco1,-0.697,0.848 (inactive),0.174 (inactive),0.746 (inactive),-0.151,0.358 (inactive),-0.122,0.301,-1.45,-0.147,1.21,-0.254,-0.0658,0.638 (inactive),-0.341,-1.15,-0.298,-0.628,0.421,0.912
CC(CO)N1C(=O)[C@@H]2C3C(=O)OCCC=C[C@H]3OC23C=CCN(Cn2nnc4ccccc42)C(=O)[C@@H]13 (stereo not given in full),-0.414 and 0.262,1.52 (inactive) and -1.09 (inactive),0.102 (inactive) and -0.115 (inactive),0.73 (inactive) and -0.0895 (inactive),0.145 and 3.01,0.775 (inactive) and -0.175 (inactive),-0.223 and -0.0882,-1.78 and 0.0711,-0.391 and 0.347,-0.203 and -0.0828,1.07 and 1.47,-0.26 and -0.125,0.683 and 0.303,-0.0985 (inactive) and 0.148 (inactive),-0.914 and 0.715,-1.38 and -0.212,-1.56 and -0.105,-1.68 and -0.219,-2.03 and -0.18,-0.785 and 0.234
COC(=O)C1=C(C)N(Cc2ccccc2)C2=C3C(=O)N(c4ccccc4)C(=O)[C@@H]3[C@@](O)(C(=O)OC)C(=O)N2[C@@H]1c1ccccc1,0.345 and 1.13,0.286 (inactive) and -1.22 (inactive),-1.52 (inactive) and -2.29 (inactive),-1.18 (inactive) and -1.1 (inactive),0.806 and 1.46,0.117 (inactive) and 1.24 (inactive),-0.0736 and -0.0453,0.608 and 0.455,0.54 and 1.04,-0.0125 and -0.0534,-0.0191 and 0.501,-0.0254 and -0.186,-0.914 and -0.616,0.0988 (inactive) and -2.38 (inactive),1.17 and 0.553,0.387 and 0.542,0.566 and 0.369,0.802 and 0.527,0.603 and 0.58,-0.042 and -0.581
CCOC(=O)NN=C1C[C@@H](O)[C@@H](O)[C@@H]2[C@@H]3C(=O)N(Cc4ccc5c(c4)OCO5)C(=O)[C@@H]3CC[C@@H]12,0.365,0.282 (inactive),-0.117 (inactive),-0.135 (inactive),2.14,0.234 (inactive),-0.148,0.0857,-0.209,-0.148,0.0867,-0.0464,-0.331,0.0278 (inactive),0.0364,0.424,0.231,-0.406,0.0071,-0.134
